# Assay results taken from the supplement of paper PMC4466140.
# Legend:
# Assay in all cases: SPOT peptide array binding signal intensity (averaged, normalized) (arbitrary units (background-subtracted, floor 0; scale differs between SH3 domains)); higher = stronger binding of the SH3 domain to the peptide
# CaNbp2 = target: CaNbp2
# Method in brief: (§1)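 GST-fused SH3 domains, from four yeast species, were produced in E. coli BL21(DE3) and captured on glutathione Sepharose. Membranes of cellulose carrying synthetic 15-mer peptides, in which cysteines had been replaced by serines, were exposed to each domain at 10 μg/ml overnight at 4°C in TBS-based blocking buffer. After anti-GST antibody, an HRP anti-mouse secondary and luminol, spots were imaged and quantified using Genespotter. Binding signal is normalized and background-subtracted spot intensity, averaged over replicates, in arbitrary units that differ between domains.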
# CaRvs167 = target: CaRvs167
# Method in brief: as §1
# CaRvs167-3 = target: CaRvs167-3
# Method in brief: as §1
# CaSho1 = target: CaSho1
# Method in brief: as §1
# CaSla1-D1-D2 = target: CaSla1-D1-D2
# Method in brief: as §1
# CaSla1-D3 = target: CaSla1-D3
# Method in brief: as §1
# ScAbp1 = target: ScAbp1
# Method in brief: as §1
# ScBbc1 = target: ScBbc1
# Method in brief: as §1
# ScBem1-D1 = target: ScBem1-D1
# Method in brief: as §1
# ScBzz1-D1 = target: ScBzz1-D1
# Method in brief: as §1
# ScBzz1-D2 = target: ScBzz1-D2
# Method in brief: as §1
# ScCyk3 = target: ScCyk3
# Method in brief: as §1
# ScFus1 = target: ScFus1
# Method in brief: as §1
# ScHof1 = target: ScHof1
# Method in brief: as §1
# ScHse1 = target: ScHse1
# Method in brief: as §1
# ScLsb1 = target: ScLsb1
# Method in brief: as §1
# ScLsb2 = target: ScLsb2
# Method in brief: as §1
# ScLsb3 = target: ScLsb3
# Method in brief: as §1
# ScLsb4 = target: ScLsb4
# Method in brief: as §1
# ScMyo3 = target: ScMyo3
# Method in brief: as §1
# ScMyo5 = target: ScMyo5
# Method in brief: as §1
# ScNbp2 = target: ScNbp2
# Method in brief: as §1
# ScPex13 = target: ScPex13
# Method in brief: as §1
# ScRvs167 = target: ScRvs167
# Method in brief: as §1
# ScSho1 = target: ScSho1
# Method in brief: as §1
# ScSla1-D1-D2 = target: ScSla1-D1-D2
# Method in brief: as §1
# ScSla1-D3 = target: ScSla1-D3
# Method in brief: as §1
# SpAbp1-D1 = target: SpAbp1-D1
# Method in brief: as §1
# SpBbc1 = target: SpBbc1
# Method in brief: as §1
# SpBzz1-D1 = target: SpBzz1-D1
# Method in brief: as §1
# SpBzz1-D2 = target: SpBzz1-D2
# Method in brief: as §1
# SpCyk3 = target: SpCyk3
# Method in brief: as §1
# SpHof1 = target: SpHof1
# Method in brief: as §1
# SpHof1-2 = target: SpHof1-2
# Method in brief: as §1
# SpHof1-3 = target: SpHof1-3
# Method in brief: as §1
# SpHse1 = target: SpHse1
# Method in brief: as §1
# SpLsb1 = target: SpLsb1
# Method in brief: as §1
# SpLsb4 = target: SpLsb4
# Method in brief: as §1
# SpMyo1 = target: SpMyo1
# Method in brief: as §1
# SpNbp2 = target: SpNbp2
# Method in brief: as §1
# SpPex13 = target: SpPex13
# Method in brief: as §1
# SpRvs167 = target: SpRvs167
# Method in brief: as §1
# SpSla1-D1-D2 = target: SpSla1-D1-D2
# Method in brief: as §1
# SpSla1-D3 = target: SpSla1-D3
# Method in brief: as §1
# AgAbp1 = target: AgAbp1
# Method in brief: as §1
# AgBbc1 = target: AgBbc1
# Method in brief: as §1
# AgBem1-D1 = target: AgBem1-D1
# Method in brief: as §1
# AgBzz1-D1 = target: AgBzz1-D1
# Method in brief: as §1
# AgBzz1-D2 = target: AgBzz1-D2
# Method in brief: as §1
# AgCyk3 = target: AgCyk3
# Method in brief: as §1
# AgFus1 = target: AgFus1
# Method in brief: as §1
# AgHof1 = target: AgHof1
# Method in brief: as §1
# AgHse1 = target: AgHse1
# Method in brief: as §1
# AgLsb1 = target: AgLsb1
# Method in brief: as §1
# AgLsb4 = target: AgLsb4
# Method in brief: as §1
# AgMyo5 = target: AgMyo5
# Method in brief: as §1
# AgNbp2 = target: AgNbp2
# Method in brief: as §1
# AgRvs167 = target: AgRvs167
# Method in brief: as §1
# AgSho1 = target: AgSho1
# Method in brief: as §1
# AgSla1-D1-D2 = target: AgSla1-D1-D2
# Method in brief: as §1
# AgSla1-D3 = target: AgSla1-D3
# Method in brief: as §1
# CaAbp1-D1 = target: CaAbp1-D1
# Method in brief: as §1
# CaAbp1-D2 = target: CaAbp1-D2
# Method in brief: as §1
# CaBbc1 = target: CaBbc1
# Method in brief: as §1
# CaBem1-D1 = target: CaBem1-D1
# Method in brief: as §1
# CaBzz1-D1 = target: CaBzz1-D1
# Method in brief: as §1
# CaBzz1-D2 = target: CaBzz1-D2
# Method in brief: as §1
# CaCyk3 = target: CaCyk3
# Method in brief: as §1
# CaFus1 = target: CaFus1
# Method in brief: as §1
# CaHof1 = target: CaHof1
# Method in brief: as §1
# CaHse1 = target: CaHse1
# Method in brief: as §1
# CaLsb1 = target: CaLsb1
# Method in brief: as §1
# CaLsb4 = target: CaLsb4
# Method in brief: as §1
# CaMyo5 = target: CaMyo5
# Method in brief: as §1
binder,measurement,setting,value
KKAPPPVVKPKPRNF,SPOT peptide array binding signal intensity,CaNbp2,36.5
same,SPOT peptide array binding signal intensity,CaRvs167,11
same,SPOT peptide array binding signal intensity,CaRvs167-3,8
same,SPOT peptide array binding signal intensity,CaSho1,23
same,SPOT peptide array binding signal intensity,CaSla1-D1-D2,3160
same,SPOT peptide array binding signal intensity,CaSla1-D3,4.75
same,SPOT peptide array binding signal intensity,ScAbp1,7880
same,SPOT peptide array binding signal intensity,ScBbc1,3
same,SPOT peptide array binding signal intensity,ScBem1-D1,6
same,SPOT peptide array binding signal intensity,ScBzz1-D1,178
same,SPOT peptide array binding signal intensity,ScBzz1-D2,60
same,SPOT peptide array binding signal intensity,ScCyk3,7
same,SPOT peptide array binding signal intensity,ScFus1,15
same,SPOT peptide array binding signal intensity,ScHof1,3.5
same,SPOT peptide array binding signal intensity,ScHse1,61
same,SPOT peptide array binding signal intensity,ScLsb1,20.5
same,SPOT peptide array binding signal intensity,ScLsb2,2
same,SPOT peptide array binding signal intensity,ScLsb3,≤ 0
same,SPOT peptide array binding signal intensity,ScLsb4,3.5
same,SPOT peptide array binding signal intensity,ScMyo3,≤ 0
same,SPOT peptide array binding signal intensity,ScMyo5,≤ 0
same,SPOT peptide array binding signal intensity,ScNbp2,32
same,SPOT peptide array binding signal intensity,ScPex13,0.5
same,SPOT peptide array binding signal intensity,ScRvs167,5.17
same,SPOT peptide array binding signal intensity,ScSho1,37.5
same,SPOT peptide array binding signal intensity,ScSla1-D1-D2,3640
same,SPOT peptide array binding signal intensity,ScSla1-D3,17
same,SPOT peptide array binding signal intensity,SpAbp1-D1,2160
same,SPOT peptide array binding signal intensity,SpBbc1,0.75
same,SPOT peptide array binding signal intensity,SpBzz1-D1,318
same,SPOT peptide array binding signal intensity,SpBzz1-D2,0.5
same,SPOT peptide array binding signal intensity,SpCyk3,1
same,SPOT peptide array binding signal intensity,SpHof1,12
same,SPOT peptide array binding signal intensity,SpHof1-2,13.2
same,SPOT peptide array binding signal intensity,SpHof1-3,31
same,SPOT peptide array binding signal intensity,SpHse1,117
same,SPOT peptide array binding signal intensity,SpLsb1,1140
same,SPOT peptide array binding signal intensity,SpLsb4,27
same,SPOT peptide array binding signal intensity,SpMyo1,7
same,SPOT peptide array binding signal intensity,SpNbp2,43
same,SPOT peptide array binding signal intensity,SpPex13,3.5
same,SPOT peptide array binding signal intensity,SpRvs167,≤ 0
same,SPOT peptide array binding signal intensity,SpSla1-D1-D2,5.5
same,SPOT peptide array binding signal intensity,SpSla1-D3,10.5
VGFRLALKFPSRITG,SPOT peptide array binding signal intensity,AgAbp1,156
same,SPOT peptide array binding signal intensity,AgBbc1,89.2
same,SPOT peptide array binding signal intensity,AgBem1-D1,596
same,SPOT peptide array binding signal intensity,AgBzz1-D1,231
same,SPOT peptide array binding signal intensity,AgBzz1-D2,180
same,SPOT peptide array binding signal intensity,AgCyk3,107
same,SPOT peptide array binding signal intensity,AgFus1,3790
same,SPOT peptide array binding signal intensity,AgHof1,137
same,SPOT peptide array binding signal intensity,AgHse1,3050
same,SPOT peptide array binding signal intensity,AgLsb1,17.2
same,SPOT peptide array binding signal intensity,AgLsb4,1990
same,SPOT peptide array binding signal intensity,AgMyo5,9.5
same,SPOT peptide array binding signal intensity,AgNbp2,1370
same,SPOT peptide array binding signal intensity,AgRvs167,55.5
same,SPOT peptide array binding signal intensity,AgSho1,2510
same,SPOT peptide array binding signal intensity,AgSla1-D1-D2,505
same,SPOT peptide array binding signal intensity,AgSla1-D3,31
same,SPOT peptide array binding signal intensity,CaAbp1-D1,766
same,SPOT peptide array binding signal intensity,CaAbp1-D2,1210
same,SPOT peptide array binding signal intensity,CaBbc1,179
same,SPOT peptide array binding signal intensity,CaBem1-D1,147
same,SPOT peptide array binding signal intensity,CaBzz1-D1,976
same,SPOT peptide array binding signal intensity,CaBzz1-D2,473
same,SPOT peptide array binding signal intensity,CaCyk3,118
same,SPOT peptide array binding signal intensity,CaFus1,5990
same,SPOT peptide array binding signal intensity,CaHof1,13.8
same,SPOT peptide array binding signal intensity,CaHse1,966
same,SPOT peptide array binding signal intensity,CaLsb1,25
same,SPOT peptide array binding signal intensity,CaLsb4,716
same,SPOT peptide array binding signal intensity,CaMyo5,105
same,SPOT peptide array binding signal intensity,CaNbp2,2320
same,SPOT peptide array binding signal intensity,CaRvs167,703
same,SPOT peptide array binding signal intensity,CaRvs167-3,2360
same,SPOT peptide array binding signal intensity,CaSho1,3450
same,SPOT peptide array binding signal intensity,CaSla1-D1-D2,108
same,SPOT peptide array binding signal intensity,CaSla1-D3,782
same,SPOT peptide array binding signal intensity,ScAbp1,137
same,SPOT peptide array binding signal intensity,ScBbc1,11.5
same,SPOT peptide array binding signal intensity,ScBem1-D1,60
same,SPOT peptide array binding signal intensity,ScBzz1-D1,188
same,SPOT peptide array binding signal intensity,ScBzz1-D2,649
same,SPOT peptide array binding signal intensity,ScCyk3,137
same,SPOT peptide array binding signal intensity,ScFus1,3260
same,SPOT peptide array binding signal intensity,ScHof1,7.5
same,SPOT peptide array binding signal intensity,ScHse1,3980
same,SPOT peptide array binding signal intensity,ScLsb1,12
same,SPOT peptide array binding signal intensity,ScLsb2,38
same,SPOT peptide array binding signal intensity,ScLsb3,1230
same,SPOT peptide array binding signal intensity,ScLsb4,152
same,SPOT peptide array binding signal intensity,ScMyo3,8.5
same,SPOT peptide array binding signal intensity,ScMyo5,26.5
same,SPOT peptide array binding signal intensity,ScNbp2,1400
same,SPOT peptide array binding signal intensity,ScPex13,67.8
same,SPOT peptide array binding signal intensity,ScRvs167,180
same,SPOT peptide array binding signal intensity,ScSho1,3930
same,SPOT peptide array binding signal intensity,ScSla1-D1-D2,561
same,SPOT peptide array binding signal intensity,ScSla1-D3,246
same,SPOT peptide array binding signal intensity,SpAbp1-D1,658
same,SPOT peptide array binding signal intensity,SpBbc1,97.5
same,SPOT peptide array binding signal intensity,SpBzz1-D1,1110
same,SPOT peptide array binding signal intensity,SpBzz1-D2,111
same,SPOT peptide array binding signal intensity,SpCyk3,75
same,SPOT peptide array binding signal intensity,SpHof1,620
same,SPOT peptide array binding signal intensity,SpHof1-2,179
same,SPOT peptide array binding signal intensity,SpHof1-3,2110
same,SPOT peptide array binding signal intensity,SpHse1,1790
same,SPOT peptide array binding signal intensity,SpLsb1,40.5
same,SPOT peptide array binding signal intensity,SpLsb4,913
same,SPOT peptide array binding signal intensity,SpMyo1,41
same,SPOT peptide array binding signal intensity,SpNbp2,2320
same,SPOT peptide array binding signal intensity,SpPex13,578
same,SPOT peptide array binding signal intensity,SpRvs167,161
same,SPOT peptide array binding signal intensity,SpSla1-D1-D2,17
same,SPOT peptide array binding signal intensity,SpSla1-D3,260
